Screening results (PubChem)
Compounds with a hit are over-represented: about 2.8% of the library has one in this group of screens.
WRN helicase inh = blocks human WRN helicase | Q14191 | Potency, µM (top dose mostly 114 µM), for inactives: at the top dose activity change, negative = inhibition, hits mostly inhibitors | 0.46% of 360,000 active | WRN helicase unwinding, fluorescent forked duplex, kinetic; note: potency is the fitted concentration of half-maximal effect; % is set by controls: 0 for no effect and ±100 for the full control effect; nearly all actives have a fitted effect of over 55% in size
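Screening of the MLSMR collection measured strand separation of a quenched forked DNA duplex (100 nM) by 20 nM WRN with 2 mM ATP, all final. Compounds were preincubated with enzyme 15 min at room temperature.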
PI5P4K alpha inh = inhibitors of human PI5P4K alpha | AID 652105 | P48426 | max response, % | PI5P4Kalpha enzyme, ADP-Glo luminescence, 60 min; active compounds read low | 1.2% of 330,000 active; active = max response of -50% or lower; inconclusive = between -30% and -50%; inactive = -30% or higher; note: value at the top dose of about 77 µM; % is set by controls: 0 for no effect and ±100 for the full control effect
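Compounds were pin-transferred onto PI5P4Kalpha and substrate in HEPES pH 7.4 buffer with EGTA, CHAPS and 5% DMSO. ATP (5 microM final) started the reaction, which ran 60 minutes at room temperature before ADP-Glo detection.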
POLH inh = DNA polymerase eta (human) inhibition; Q9Y253; recombinant Pol eta, fluorescent DNA replication assay; Potency, µM (doses to about 114 µM), without a hit: at the top dose activity change, negative = inhibition, most hits filed as inhibitors; 1.2% of 390,000 active; note: potency is the fitted concentration of half-maximal effect; % is set by controls: 0 for no effect and ±100 for the full control effect
Target sequence (Q9Y253 whole entry, looked up): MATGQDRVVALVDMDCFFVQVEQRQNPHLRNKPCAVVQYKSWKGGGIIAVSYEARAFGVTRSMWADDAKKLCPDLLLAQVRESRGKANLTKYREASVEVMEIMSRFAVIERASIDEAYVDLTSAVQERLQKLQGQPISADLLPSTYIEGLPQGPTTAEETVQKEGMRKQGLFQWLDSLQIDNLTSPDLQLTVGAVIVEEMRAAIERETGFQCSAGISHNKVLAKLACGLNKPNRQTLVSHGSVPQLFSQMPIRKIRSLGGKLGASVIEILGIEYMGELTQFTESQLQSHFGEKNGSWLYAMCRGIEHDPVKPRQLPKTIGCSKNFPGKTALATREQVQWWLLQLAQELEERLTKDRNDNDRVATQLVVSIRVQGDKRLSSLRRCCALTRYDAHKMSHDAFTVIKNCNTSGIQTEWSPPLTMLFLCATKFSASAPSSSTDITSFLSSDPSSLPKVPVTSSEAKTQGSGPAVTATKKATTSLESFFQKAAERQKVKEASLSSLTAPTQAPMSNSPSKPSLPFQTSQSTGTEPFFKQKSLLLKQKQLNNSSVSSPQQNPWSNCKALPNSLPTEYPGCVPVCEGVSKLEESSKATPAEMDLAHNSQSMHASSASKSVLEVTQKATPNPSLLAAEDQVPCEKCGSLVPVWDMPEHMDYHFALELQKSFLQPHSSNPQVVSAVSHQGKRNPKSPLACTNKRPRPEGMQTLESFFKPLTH
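Fluorescent replication assay: 50 nM final substrate added after a 15 min room-temperature compound preincubation with 10 nM enzyme. Signal taken at 0 min and again at 10 min.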
POLK inh = DNA polymerase kappa (human) inhibition. Q9UBT6. purified Pol kappa, fluorescent DNA synthesis assay, 10 min. Potency, µM (highest dose often 107 µM), for inactives: top-dose activity, negative = inhibition, most hits filed as inhibitors. 0.53% of 400,000 active. AID 588579; note: potency is the fitted concentration of half-maximal effect; % is set by controls: 0 for no effect and ±100 for the full control effect
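Kinetic fluorescence screen: compound preincubated 15 min RT with 10 nM enzyme; 50 nM substrate (final) initiates; reads at 0/10 min.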
POLI inh = inhibitors of human DNA polymerase iota. Pol iota fluorescent replication assay, 10 min. Potency, µM (doses to about 115 µM), for inactives: at the highest dose activity, negative = inhibition, most hits filed as inhibitors. 1% of 390,000 active; note: potency is the fitted concentration of half-maximal effect
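Fluorescent replication assay read twice, at 0 min and 10 min after adding 50 nM (final) substrate. Enzyme (10 nM) and compounds were first incubated 15 min at room temperature; enzyme-free buffer wells were negative controls.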
POLB inh = blocks human DNA polymerase beta activity. Potency, µM (top dose mostly 114 µM), for the others: at the highest dose activity change, negative = inhibition, most hits filed as inhibitors. 1.3% of 340,000 active. AID 485314. Pol beta primer extension/strand displacement, fluorescence kinetic; note: potency is the fitted concentration of half-maximal effect; % is set by controls: 0 for no effect and ±100 for the full control effect
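Values derive from four-parameter Hill fits of normalized kinetic data: reads at 0 and 10 min following addition of 50 nM substrate to 10 nM Pol beta preincubated 15 min with compound.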
Numbers without * were called inactive; ? = inconclusive; nt = not tested or not shown; [ ] = remark or other dose. Unless noted, calls come from the whole dose curve; as a rule, active = well fitted curve in the direction sought with a large enough effect; inconclusive = small, poorly fitted or top-dose-only effect, or another doubt; inactive = no such curve, though single readings can be large; an effect the other way counts as inactive or inconclusive.

SMILES	WRN helicase inh	PI5P4K alpha inh	POLH inh	POLK inh	POLI inh	POLB inh
O=C(Nc1ccc(Cl)c(Cl)c1)N1CCCCCC1	-2.0%[11.6 µM]	0.4	-12.8%	89.1µM*	?	47.5%
CN(CC(=O)NCCc1ccc(S(N)(=O)=O)cc1)c1ccccc1	5.2%	9.1	-1.4%	-1.4%	20.2%	16.6%
O=C(COc1ccccc1Cl)OCc1cc(=O)n2nc(-c3cccs3)sc2n1	nt	nt	-2.2%	-6.8%	-6.6%	?
COc1ccc(Cc2nnc(Nc3ccccc3)s2)cc1Br	56.2µM*	2.1	?	-2.0%	?	56.2µM*
CC1(C)Cc2c(C#N)c(NCCc3ccccc3)nc(-c3ccco3)c2CO1	-18.5%[57.1 µM]	-19.0	89.1µM*	-1.8%	79.4µM*	16.0%
COc1cccc(Nc2ccccc2C(=O)O)c1	-17.1%	-27.3	-1.1%	-8.7%	51.0%	-6.2%
Cc1ccsc1C1NC(=O)c2c(sc3c2CCCC3)N1 (stereo unspecified)	-22.0%	-68.0*	?	-8.4%	-0.3%	-6.9%
CCOc1cc(/C=N/Nc2nn3cnnc3c3ccccc23)ccc1O	-11.6%[11.6 µM]	-3.1	?	-39.0%	?	?
CN(C)c1ccc(CNC(=O)/C=C/[C@H]2O[C@@H](n3ccc(=O)[nH]c3=O)[C@H](O)[C@@H]2O)cc1	-3.6%	-2.8	nt	nt	nt	nt
CC[C@]12c3[nH]c4cc(-c5ccco5)ccc4c3CCN1C(=O)[C@@H](CC(=O)NCC13CC4CC(CC(C4)C1)C3)C[C@@H]2C(=O)N1CCN(C(=O)C2CC2)CC1	-0.6%	-20.4	-13.4%	6.7%	-1.0%	nt
O=C(/C=C/c1ccc(Br)o1)Nc1nnc(C2CC2)s1	nt	nt	nt	nt	nt	25.1µM*
COc1ccccc1OC(C)C(=O)Nc1cccc(-c2nc3ccccc3o2)c1 (stereo unspecified)	nt	nt	?	?	89.1µM*	50.1µM*
O=C1C(c2[nH]c3ccc(S(=O)(=O)O)cc3c2O)=Nc2ccc(S(=O)(=O)O)cc21	nt	nt	nt	?	25.1µM*	nt
CCCCn1c(=O)[nH]c(=O)c2c1nc(Cn1ncc(Cl)c(Cl)c1=O)n2CCC	-23.4%	-51.9*	56.2µM*	-8.2%	25.1µM*	50.1µM*
CC(/C=N/NC(=O)Cc1cccn1C)=C\c1ccco1	-19.1%[57.1 µM]	?	?	?	44.7µM*	?
Cc1ccc(NC(=O)N/C=C/c2ccco2)c(C)c1	-23.4%[57.1 µM]	nt	79.4µM*	?	?	?
CSc1sccc1/C=N/O	2.1%	1.3	-4.1%	0.4%	134.2%	-0.8%
O=C(c1ccccc1)N(c1ccccc1)c1nccc2ccccc12	-1.9%	-0.6	-1.2%	-16.9%	0.2%	nt
O=C(c1ccc2c(c1)OCCO2)N1CCN(S(=O)(=O)c2c(F)cccc2F)CC1	nt	nt	-22.5%	5.9%	28.5%	nt
Cc1nc2c(C(=O)N3CCN(c4ccccn4)CC3)cnn2c(C)c1Cc1cccc(Cl)c1	0.3%	nt	-17.8%	-8.0%	89.1µM*	2.9%
Cc1ccc(-c2csc3n[nH]c(=S)n23)cc1	-25.6%	-95.1*	-5.8%	-11.4%	-8.3%	28.1%
Cn1c(C(=O)NCc2ccc(F)cc2)cc2c(=O)n(C)c3ccccc3c21	nt	nt	-11.7%	-5.0%	24.6%	19.3%
COc1ccc2c(c1)n([O-])c1c([n+]2=O)CCC1	-13.5%[57.1 µM]	?	22.4µM*	-20.0%	?	-3.2%
COc1cc(/C=N/NC(=O)c2ccc(COc3ccccc3Cl)o2)cc(Br)c1O	-31.6%	-0.6	?	-28.9%	?	28.2µM*
O=C(O)CSc1cc(C(=O)c2cc(F)ccc2O)cn2c(=O)c3c(-c4ccccc4)csc3nc12	-24.9%	?	22.4µM*	?	?	?
SMILES	WRN helicase inh	PI5P4K alpha inh	POLH inh	POLK inh	POLI inh	POLB inh
Cc1cc(N2CCOCC2)ccc1/C=C1\NC(=O)N(CC(=O)Nc2ccc(F)cc2)C1=O	-1.5%	-4.8	6.5%	-8.5%[60.1 µM]	?	32.0%
CCNc1nc(NCC)n2c(SCC(=O)Nc3cccc(F)c3)nnc2n1	-31.0%	-9.4	?	?	44.7µM*	nt
Cc1cc(C(=O)COC(=O)c2ccc(O)cc2)c(C)n1CC1CCCO1 (stereo unspecified)	3.3%[11.6 µM]	3.7	-23.7%	?	89.1µM*	29.2%
CCOC(=O)CN1C(=O)S/C(=C/c2ccc(OC)c([N+](=O)[O-])c2)C1=O	-6.2%	-5.9	-18.8%	-1.4%	20.4%	0.8%
Cc1onc(-c2c(Cl)cccc2Cl)c1C(=O)N=C(N)N1CCCC1	0.8%	-1.9	-21.5%	-24.1%	-5.6%	0.6%
O=C(c1ccc2c(c1)OCO2)N1CCC(Cc2ccccc2)CC1	-1.3%	-2.5	-9.4%	-5.7%	-5.2%[58.9 µM]	-1.6%
N#C/C(=C(/O)COC(=O)c1ccc(Cl)c(S(=O)(=O)N2CCOCC2)c1)c1nc2ccccc2[nH]1	7.8%	-10.0	-12.9%	3.6%	67.1%	4.1%
Cc1oc2c(O)c(O)ccc2c(=O)c1-c1cnn(-c2ccccc2)c1	-34.7%[57.1 µM]	nt	?	39.8µM*	?	2.6%
COC(=O)c1ccc2c(c1O)C(=O)c1ccccc1C2=O	-35.5%	-7.4	-8.3%	-7.7%	?	-3.3%
CCOCCCNCc1cc(Cl)cc(Cl)c1OCC	5.1%	1.6	-17.4%	6.5%	3.2%	49.8%
O=C(CCc1ccccc1)NNC(=O)COc1ccc(Br)cc1	-7.3%[11.6 µM]	3.8	10.5%	?	50.1µM*	?
CSc1nc(C)cc(C)c1C#N	-5.7%	-50.1*	-22.6%	-3.6%	-0.1%	17.1%
O=C(Nc1ccc(Oc2ccccc2)cc1)C1CCCO1 (stereo unspecified)	-15.4%	nt	10.1%	-10.0%	-13.1%	79.4µM*
Cc1ccc(/C=N/c2sc3c(c2C#N)CCC3)o1	-21.2%	-20.9	?	-6.9%	?	8.2%
COc1cc(/C=N/NC(=O)Cc2ccc(Br)cc2)cc(OC)c1O	-5.2%	-5.4	-15.5%	-12.6%	60.8%	22.4µM*
CN(/C=C/C(=C/C=[N+](C)c1ccccc1)OCCCS(=O)(=O)[O-])c1ccccc1	-27.6%	-3.0	?	?	?	28.2µM*
O=C(O)c1ccccc1-c1ccccc1C(=O)Nc1cccc(O)c1	-3.3%	-10.2	-14.0%	-12.4%	95.7%	6.5%
Cc1nc(Nc2cnc(/C=C/c3cc(C(=O)Nc4cccc(C(F)(F)F)c4)ccc3C)cn2)cc(N2CCNCC2)n1	?	?	39.8µM*	-5.4%	-5.9%	39.8µM*
CCOc1ccc(N2C(=O)c3n[nH]c(-c4cccs4)c3C2c2cccc(F)c2)cc1 (stereo unspecified)	nt	nt	nt	0.7%	12.6µM*	8.3%
C(=C\c1ccco1)/C=N/n1cnnc1	-8.1%[57.1 µM]	4.4	-0.8%	?	39.8µM*	12.6%
O=C(N/N=C/c1ccoc1)c1cc(Br)ccc1O	-23.9%	?	?	?	89.1µM*	20µM*
COc1cc(/C=N/NC(=O)c2cc(-c3ccco3)nc3ccccc23)cc(OC)c1O	-11.4%[11.6 µM]	?	?	?	44.7µM*	50.1µM*
CCS(=O)(=O)c1ccc2oc(Nc3cccc(OC)c3)nc2c1	-5.9%	nt	-12.2%	-4.6%	-10.0%	35.5µM*
Oc1cc2ccccc2cc1-c1n[nH]c(=S)o1	-25.4%	-73.3*	-27.5%	-7.0%	?	?
Cc1cccc2sc(N(Cc3cccnc3)C(=O)CCS(=O)(=O)c3ccccc3)nc12	nt	nt	7.6%	-14.3%[60.1 µM]	?	?
